Substitutions are numbered along the chain they refer to. Whole data set: some 24,000 sequences, median “enrichment r” near 0.99, cut for the highest 2% near 3.7. This excerpt belongs to a sample that is enriched for the highest values.
T1: UNK ZnF1-3 (human, UniProt Q9C0B0 31-174)
T1 sequence: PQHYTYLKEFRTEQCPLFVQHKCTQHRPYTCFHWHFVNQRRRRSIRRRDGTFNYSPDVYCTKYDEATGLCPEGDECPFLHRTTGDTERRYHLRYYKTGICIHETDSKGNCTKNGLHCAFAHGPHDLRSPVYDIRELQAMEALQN

B1: chr17:34945718:34945719:+_ENSG00000005955_ENST00000304718|hu_hu|FALSE|FALSE (ssRNA)
RNA: GGGAGUUCUACAGUCCGACGAUCAUUUAACCGGCAGUAUUUAUUAAAUUUCUCCUUCAGAUGCUGUCGGUAUUGUUCUCUAUUGCUGUAGAAAGACUGGUUAUUAGCCAUAAAUGACUGUAUUUCAUCUUGUGAGAUAAAGAUCAACAGAGGAUUGAGCAUCA
B2: 90247206_90247326_4093_3pUTR_ENSMUSG00000012422_ENSMUST00000161568|mouse|control|control (ssRNA)
RNA: GGGAGUUCUACAGUCCGACGAUCUUCUCAGAAGUUAGUCAGGACCCCCUGUAACAAGGGCGAUUGCUAGCACCGUUUGAGAACAUUUAUUAUUACUAGAAGGUAACAAAGGAAGAGAAGAGCAGCCCUAAGAAUUUUCCAUUCCAACAGAGGAUUGAGCAUCA
B3: 75758389_75758509_1054_3pUTR_ENSMUSG00000032932_ENSMUST00000046283|mouse|control|control (ssRNA)
RNA: GGGAGUUCUACAGUCCGACGAUCUCAGAAAGGCCAGGUCUAAACACUCUAUUCACAUGGUGACCAUCUCCUGGGGUGAGCUGGUCUUUUGGCAGUUCAGAGUCACCAUUCUGAGGUUCCUUGCUGUCCUUCCCCUCCACAGUGCAACAGAGGAUUGAGCAUCA
B4: chr6:41757443:41757444:+_ENSG00000214736_ENST00000398881|hu_mus|hu_hu_hu_mus_False|98_98 (ssRNA)
RNA: GGGAGUUCUACAGUCCGACGAUCGAACCGUGCAGAGACCAGAGAAUAGCCGACACUGGGGGAUGGGGGGGCAGUGGGGGGGGGUUCAGGCAAGGAGAGGGAGUCAACUUCAGCUGCCACUCAGGUAGGAUCUUGUGGUCACAGCAACAGAGGAUUGAGCAUCA
B5: chr16:14738297:14738298:+_ENSG00000103429_ENST00000261658|hu_mus|FALSE|FALSE (ssRNA)
RNA: GGGAGUUCUACAGUCCGACGAUCGUUCAAGGUGGUGGGGUUAACCAGGGUGUCGUAGCAGCAGUGGCAGGAGAACUCGCUCACAGAAAUCUGAGGGCCGCUGCUUCUGACAGGAUGCUCUUCCUCCUGCUCUCUCAUGCUCAGCAACAGAGGAUUGAGCAUCA
B6: chr6:41757443:41757444:+_ENSG00000214736_ENST00000398881|hu_mus|hu_hu_hu_mus_False|48_98 (ssRNA)
RNA: B4 RNA with C90G, A95G
B7: chr6:41757443:41757444:+_ENSG00000214736_ENST00000398881|hu_mus|hu_hu_hu_mus_False|78_98 (ssRNA)
RNA: B4 RNA with G58U, G61A, A62C, G64C, G65A, G66A
B8: chr6:41757443:41757444:+_ENSG00000214736_ENST00000398881|hu_mus|hu_hu_hu_mus_False|98_108 (ssRNA)
RNA: B4 RNA with C28U, G31C, C32U, A33G, G34C, A35U
B9: chrX:98862621:98862622:+_ENSMUSG00000034160_ENSMUST00000044475|mus_hu|mus_mus_mus_hu_False|18_68 (ssRNA)
RNA: GGGAGUUCUACAGUCCGACGAUCCUGCAUCUCCUUUAGAGUGUUUCCCAUAUUAGAGUAGGCAUCAGCAAAUGUAGGACUGAUUCGAAUAGCCUCCUUAUAAUGCAUCAGAGCUUCCUGCAGCUUGCCCUGCUGCUGCAGUACCAACAGAGGAUUGAGCAUCA
B10: chr4:43703020:43703021:+_ENSMUSG00000078716_ENSMUST00000107866|mus_mus|FALSE|FALSE (ssRNA)
RNA: GGGAGUUCUACAGUCCGACGAUCCACACUGCCAGCAAUGAGCAUGUGCCAAAUGCUGUGAAUGUAGAAGUAGUUGUCCCGAGUCUCCACGAAAGCAUACAGUAGAACGGCACUGCCAGCAAUCAGGCUGCCGGGACACAGGUACAACAGAGGAUUGAGCAUCA
B11: chr2:130910683:130910684:-_ENSG00000136699_ENST00000351288|hu_hu|motif|central (ssRNA)
RNA: GGGAGUUCUACAGUCCGACGAUCGGAACACAGAGCCGCCAUCUGUCCUGCAAAUCUGUGGUUGAUGGCAGACGACAGCCGGAAGAGUGUGCGGACCAAGCUGGCGAUCUCAUAGCUCCGGAUGGGCUGCAGCUCCGGGUCCCCCAACAGAGGAUUGAGCAUCA
B12: chr17:56552419:56552420:-_ENSMUSG00000013236_ENSMUST00000086828|mus_mus|mus_mus_mus_hu_False|18_18 (ssRNA)
RNA: GGGAGUUCUACAGUCCGACGAUCAAAAAAUACACUAUUUAAAAAAAAUGAAAUGUCACGGGAUACAGUUACACUGAGAGUUUUAAAAGAAAGCUGGAUUCUGGUCCCAGCCCAGUGGCAGGCAGGGGCAGAGCGGGGAGGAGCCAACAGAGGAUUGAGCAUCA
B13: chr17:56552419:56552420:-_ENSMUSG00000013236_ENSMUST00000086828|mus_mus|mus_mus_mus_hu_False|18_98 (ssRNA)
RNA: B12 RNA with U38A, U39A
B14: chr5:145543945:145543946:-_ENSG00000133706_ENST00000545646|hu_hu|hu_hu_hu_mus_True|38_98 (ssRNA)
RNA: GGGAGUUCUACAGUCCGACGAUCCUGAACGGCCAGUGGCGGGAAAUAAUCAAGCCAGUGCUCUGCUUCAGAAAACUUCACUAUGUCGUCAUCAGAGAGGCCAAGGGAUUUCAUAAUGUCCCACUGGUACUUAGAAGAUCCUGCCAACAGAGGAUUGAGCAUCA
B15: chr17:56552419:56552420:-_ENSMUSG00000013236_ENSMUST00000086828|mus_mus|mus_mus_mus_hu_False|18_48 (ssRNA)
RNA: B12 RNA with G88A, G92A, C93U, U94A, G95A
B16: chr17:56552419:56552420:-_ENSMUSG00000013236_ENSMUST00000086828|mus_mus|mus_mus_mus_hu_False|18_58 (ssRNA)
RNA: B12 RNA with G77C, G79C, U81A
B17: chr17:56552419:56552420:-_ENSMUSG00000013236_ENSMUST00000086828|mus_mus|mus_mus_mus_hu_False|1_18 (ssRNA)
RNA: B12 RNA with A138C, G139A, C143G
B18: chr17:56552419:56552420:-_ENSMUSG00000013236_ENSMUST00000086828|mus_mus|mus_mus_mus_hu_False|8_18 (ssRNA)
RNA: B12 RNA with C128A, A129G, G130U, A131G, G132C, C133G, G135A, G136A

Biological target: T1, UNK ZnF1-3
Experiment: nsRBNS (natural sequence RNA bind-n-seq); RBNS binding buffer (assumed for nsRBNS): 25 mM Tris pH 7.5, 150 mM KCl, 3 mM MgCl2, 0.01% Triton X-100, 500 ug/ml BSA, 20 U/ml SUPERase-In, 4 C; UNK is unkempt and MSI1 is Musashi-1; names of the RNAs are library labels; protein concentration not given here; high values mean tight binding

Compared with B1, B2 is higher in binding signal: 0.361 enrichment R for the first, 0.591 enrichment R for the second.

Compared with B3, B4 is higher in binding signal: 0.633 enrichment R for the first, 3.31 enrichment R for the second.

First: B5
Second: B6
The binding signal of the first is lower: 0.931 enrichment R for the first, 5.8 enrichment R for the second.

Going from B7 to B8, the binding signal rises from 1.9 enrichment R to 4.46 enrichment R.

Compared with B9, B10 is lower in binding signal: 1.07 enrichment R for the first, 0.899 enrichment R for the second.

Compared with B11, B12 is higher in binding signal: 0.907 enrichment R for the first, 3.38 enrichment R for the second.

Compared with B13, B14 is lower in binding signal: 6.3 enrichment R for the first, 1.21 enrichment R for the second.

Compared with B15, B16 is lower in binding signal: 7.31 enrichment R for the first, 5.2 enrichment R for the second.

First: B17
Second: B18
The binding signal of the first is lower: 3.35 enrichment R for the first, 3.69 enrichment R for the second.

Source: publication PMC12136788
